This passage reports binding signal results from paper PMC8384837, “Expanding the binding specificity for RNA recognition by a PUF domain”.

The first assay concerns the target PUM1 PUF domain R5-SGR (Homo sapiens, UniProt Q14671 828-1176, C1007S;R1008G;Q1011R). Nature of the assay: yeast three-hybrid, YBZ-1, SC-Leu-His + 0.5 mM 3-AT, 4 days. Particulars: tags: N-Gal4 AD-HA kept; label: inside an RPR1-promoter hybrid RNA with tandem MS2 sites; ssRNA. The method, boiled down: (§1)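 Sequencing with Illumina followed PCR amplification of the repeat regions from transformants grown four days on SC-Leu (input) or SC-Leu-His + 0.5 mM 3-AT (selection). The transformants were strain YBZ-1 with a LexA–MS2 coat fusion and a HIS3 reporter, carrying Pumilio-1 PUF domain libraries and matching RNA elements. The interaction score is the log change in variant frequency from input to selection, computed in log2 with a pseudocount of 1 for absent variants.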
Consider “GGCUAGAACUAGUGGAUCCCCCGGCGCCCGGCGGCUCGAGCCCGGGUAAGUGUUAAUAGUCUGCAUGCCGCCGGGCGCCAUGCCUGCAGGUCGACUCUAGAAAACAUG”, for which the binding signal is 0.78 log2 enrichment (interaction score). On the same count and under the same terms, with “GGCUAGAACUAGUGGAUCCCCCGGCGCCCGGCGGCUCGAGCCCGGGUAAGUGUCAAUAGUCUGCAUGCCGCCGGGCGCCAUGCCUGCAGGUCGACUCUAGAAAACAUG” the figure was 6.98 log2 enrichment (interaction score); with “GGCUAGAACUAGUGGAUCCCCCGGCGCCCGGCGGCUCGAGCCCGGGUAAGUGUAAAUAGUCUGCAUGCCGCCGGGCGCCAUGCCUGCAGGUCGACUCUAGAAAACAUG”, 1.55 log2 enrichment (interaction score).

The next assay addresses PUM1 PUF domain R5-FRS (Homo sapiens, UniProt Q14671 828-1176, C1007F;Q1011S). Described as above. Particulars: tags: N-Gal4 AD-HA kept; label: inside an RPR1-promoter hybrid RNA with tandem MS2 sites; ssRNA. The method, boiled down:
as §1
On to “GGCUAGAACUAGUGGAUCCCCCGGCGCCCGGCGGCUCGAGCCCGGGUAAGUGUUAAUAGUCUGCAUGCCGCCGGGCGCCAUGCCUGCAGGUCGACUCUAGAAAACAUG”, for which the binding signal was 3.13 log2 enrichment (interaction score).

As for “GGCUAGAACUAGUGGAUCCCCCGGCGCCCGGCGGCUCGAGCCCGGGUAAGUGUCAAUAGUCUGCAUGCCGCCGGGCGCCAUGCCUGCAGGUCGACUCUAGAAAACAUG”, the binding signal was 2.38 log2 enrichment (interaction score). Same read-out and setting: with “GGCUAGAACUAGUGGAUCCCCCGGCGCCCGGCGGCUCGAGCCCGGGUAAGUGUAAAUAGUCUGCAUGCCGCCGGGCGCCAUGCCUGCAGGUCGACUCUAGAAAACAUG” the figure was 0.74 log2 enrichment (interaction score).

A further assay concerns the target PUM1 PUF domain R8-SFK (Homo sapiens, UniProt Q14671 828-1176, N1122S;Y1123F;Q1126K). The assay is described as above. Particulars: tags: N-Gal4 AD-HA kept; label: inside an RPR1-promoter hybrid RNA with tandem MS2 sites; ssRNA. The method, boiled down:
as §1
On to “GGCUAGAACUAGUGGAUCCCCCGGCGCCCGGCGGCUCGAGCCCGGGUAAGGGUAAAUAGUCUGCAUGCCGCCGGGCGCCAUGCCUGCAGGUCGACUCUAGAAAACAUG”, for which the binding signal was 2.09 log2 enrichment (interaction score). Turning to “GGCUAGAACUAGUGGAUCCCCCGGCGCCCGGCGGCUCGAGCCCGGGUAAGCGUAAAUAGUCUGCAUGCCGCCGGGCGCCAUGCCUGCAGGUCGACUCUAGAAAACAUG”, the binding signal was 5.53 log2 enrichment (interaction score). Still for that read-out and setting: with “GGCUAGAACUAGUGGAUCCCCCGGCGCCCGGCGGCUCGAGCCCGGGUAAGUGUAAAUAGUCUGCAUGCCGCCGGGCGCCAUGCCUGCAGGUCGACUCUAGAAAACAUG” the figure was 5.06 log2 enrichment (interaction score).
